Measured values taken from the supplement of paper PMC11732987, “Enantioselective OTUD7B fragment discovery through chemoproteomics screening and high-throughput optimisation” (Communications Chemistry, 2025).

Columns and labels:
Experiment in all cases: log2 ratio of Biotin-Ahx-Ub-VS probe labelling (fragment/DMSO); higher = less target engagement (more negative = stronger competition), active = hit call of the paper (q ≤ 0.05, log2 ratio ≤ -1)
Conditions in all cases: compound concentration: 200 uM; treatment time: 3 h
[1] = molecular target: T1, USP19 (UniProt O94966)
T1 sequence (whole entry): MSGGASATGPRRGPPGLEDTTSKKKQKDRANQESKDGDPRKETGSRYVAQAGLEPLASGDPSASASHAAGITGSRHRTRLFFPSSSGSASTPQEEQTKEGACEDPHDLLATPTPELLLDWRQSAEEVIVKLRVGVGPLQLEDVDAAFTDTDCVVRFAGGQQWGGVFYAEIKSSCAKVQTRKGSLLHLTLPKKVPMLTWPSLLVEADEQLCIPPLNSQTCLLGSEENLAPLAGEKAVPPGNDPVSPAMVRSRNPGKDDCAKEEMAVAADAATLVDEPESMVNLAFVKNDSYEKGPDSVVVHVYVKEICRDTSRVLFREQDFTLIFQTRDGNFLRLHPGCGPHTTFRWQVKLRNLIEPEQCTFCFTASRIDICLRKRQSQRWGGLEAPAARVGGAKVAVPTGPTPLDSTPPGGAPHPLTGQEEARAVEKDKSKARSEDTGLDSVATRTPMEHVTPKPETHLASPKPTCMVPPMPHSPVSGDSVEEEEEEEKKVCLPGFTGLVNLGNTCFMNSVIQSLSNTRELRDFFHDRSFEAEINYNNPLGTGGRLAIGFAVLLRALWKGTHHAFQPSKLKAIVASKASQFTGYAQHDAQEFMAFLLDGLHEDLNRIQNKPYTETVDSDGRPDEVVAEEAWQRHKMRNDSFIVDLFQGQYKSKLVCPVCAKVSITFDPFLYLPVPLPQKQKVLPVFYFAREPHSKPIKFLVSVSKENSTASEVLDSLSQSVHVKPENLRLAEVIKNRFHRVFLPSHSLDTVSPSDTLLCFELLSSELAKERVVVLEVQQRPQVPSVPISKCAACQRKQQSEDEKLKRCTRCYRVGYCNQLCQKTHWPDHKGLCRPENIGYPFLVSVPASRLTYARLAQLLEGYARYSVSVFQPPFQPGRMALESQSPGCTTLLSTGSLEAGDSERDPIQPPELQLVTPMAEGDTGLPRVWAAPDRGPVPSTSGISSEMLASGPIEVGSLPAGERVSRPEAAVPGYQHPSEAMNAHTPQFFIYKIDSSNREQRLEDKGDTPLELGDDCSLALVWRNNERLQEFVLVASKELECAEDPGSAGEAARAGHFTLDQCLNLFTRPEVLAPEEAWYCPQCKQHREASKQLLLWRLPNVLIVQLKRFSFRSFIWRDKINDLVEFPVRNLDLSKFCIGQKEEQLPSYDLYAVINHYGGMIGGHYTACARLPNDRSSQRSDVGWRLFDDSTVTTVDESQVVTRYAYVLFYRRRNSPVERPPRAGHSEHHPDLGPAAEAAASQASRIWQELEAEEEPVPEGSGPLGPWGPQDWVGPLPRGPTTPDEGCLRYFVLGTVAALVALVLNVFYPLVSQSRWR
Procedure, shortened: (§1)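 The table lists average log2 ratios of fragment over vehicle, from an unpaired t-test on global-median-normalised Spectronaut label-free quantities. Proteins with ≥2 unique peptides were used. Samples were HEK293T lysate (495 µg) treated in triplicate with fragment at 200 µM or vehicle for 3 h, then with Biotin-Ahx-Ub-VS (0.5 µM final) for 1 h, with labelled DUBs NeutrAvidin-enriched and run by diaPASEF LC-MS/MS.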

[2] = molecular target: T2, USP22 (UniProt Q9UPT9)
T2 sequence (whole entry): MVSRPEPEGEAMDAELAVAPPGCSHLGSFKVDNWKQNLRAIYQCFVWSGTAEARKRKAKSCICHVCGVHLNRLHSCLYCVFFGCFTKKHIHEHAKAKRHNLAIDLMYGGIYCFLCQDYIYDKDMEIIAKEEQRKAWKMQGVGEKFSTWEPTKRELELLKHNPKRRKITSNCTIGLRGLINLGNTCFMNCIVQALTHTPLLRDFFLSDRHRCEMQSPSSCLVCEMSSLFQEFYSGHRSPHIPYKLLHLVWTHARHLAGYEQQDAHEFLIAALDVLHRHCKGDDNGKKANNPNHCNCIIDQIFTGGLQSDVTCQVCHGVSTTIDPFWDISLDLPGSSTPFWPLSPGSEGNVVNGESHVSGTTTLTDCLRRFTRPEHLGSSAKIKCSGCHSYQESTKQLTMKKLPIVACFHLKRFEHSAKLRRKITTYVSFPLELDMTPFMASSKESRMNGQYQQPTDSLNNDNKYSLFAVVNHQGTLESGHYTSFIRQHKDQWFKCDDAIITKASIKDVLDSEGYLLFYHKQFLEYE
Procedure, shortened: as §1

[3] = molecular target: USP24 (UniProt Q9UPU5)
USP24, sequence (Q9UPU5 whole entry): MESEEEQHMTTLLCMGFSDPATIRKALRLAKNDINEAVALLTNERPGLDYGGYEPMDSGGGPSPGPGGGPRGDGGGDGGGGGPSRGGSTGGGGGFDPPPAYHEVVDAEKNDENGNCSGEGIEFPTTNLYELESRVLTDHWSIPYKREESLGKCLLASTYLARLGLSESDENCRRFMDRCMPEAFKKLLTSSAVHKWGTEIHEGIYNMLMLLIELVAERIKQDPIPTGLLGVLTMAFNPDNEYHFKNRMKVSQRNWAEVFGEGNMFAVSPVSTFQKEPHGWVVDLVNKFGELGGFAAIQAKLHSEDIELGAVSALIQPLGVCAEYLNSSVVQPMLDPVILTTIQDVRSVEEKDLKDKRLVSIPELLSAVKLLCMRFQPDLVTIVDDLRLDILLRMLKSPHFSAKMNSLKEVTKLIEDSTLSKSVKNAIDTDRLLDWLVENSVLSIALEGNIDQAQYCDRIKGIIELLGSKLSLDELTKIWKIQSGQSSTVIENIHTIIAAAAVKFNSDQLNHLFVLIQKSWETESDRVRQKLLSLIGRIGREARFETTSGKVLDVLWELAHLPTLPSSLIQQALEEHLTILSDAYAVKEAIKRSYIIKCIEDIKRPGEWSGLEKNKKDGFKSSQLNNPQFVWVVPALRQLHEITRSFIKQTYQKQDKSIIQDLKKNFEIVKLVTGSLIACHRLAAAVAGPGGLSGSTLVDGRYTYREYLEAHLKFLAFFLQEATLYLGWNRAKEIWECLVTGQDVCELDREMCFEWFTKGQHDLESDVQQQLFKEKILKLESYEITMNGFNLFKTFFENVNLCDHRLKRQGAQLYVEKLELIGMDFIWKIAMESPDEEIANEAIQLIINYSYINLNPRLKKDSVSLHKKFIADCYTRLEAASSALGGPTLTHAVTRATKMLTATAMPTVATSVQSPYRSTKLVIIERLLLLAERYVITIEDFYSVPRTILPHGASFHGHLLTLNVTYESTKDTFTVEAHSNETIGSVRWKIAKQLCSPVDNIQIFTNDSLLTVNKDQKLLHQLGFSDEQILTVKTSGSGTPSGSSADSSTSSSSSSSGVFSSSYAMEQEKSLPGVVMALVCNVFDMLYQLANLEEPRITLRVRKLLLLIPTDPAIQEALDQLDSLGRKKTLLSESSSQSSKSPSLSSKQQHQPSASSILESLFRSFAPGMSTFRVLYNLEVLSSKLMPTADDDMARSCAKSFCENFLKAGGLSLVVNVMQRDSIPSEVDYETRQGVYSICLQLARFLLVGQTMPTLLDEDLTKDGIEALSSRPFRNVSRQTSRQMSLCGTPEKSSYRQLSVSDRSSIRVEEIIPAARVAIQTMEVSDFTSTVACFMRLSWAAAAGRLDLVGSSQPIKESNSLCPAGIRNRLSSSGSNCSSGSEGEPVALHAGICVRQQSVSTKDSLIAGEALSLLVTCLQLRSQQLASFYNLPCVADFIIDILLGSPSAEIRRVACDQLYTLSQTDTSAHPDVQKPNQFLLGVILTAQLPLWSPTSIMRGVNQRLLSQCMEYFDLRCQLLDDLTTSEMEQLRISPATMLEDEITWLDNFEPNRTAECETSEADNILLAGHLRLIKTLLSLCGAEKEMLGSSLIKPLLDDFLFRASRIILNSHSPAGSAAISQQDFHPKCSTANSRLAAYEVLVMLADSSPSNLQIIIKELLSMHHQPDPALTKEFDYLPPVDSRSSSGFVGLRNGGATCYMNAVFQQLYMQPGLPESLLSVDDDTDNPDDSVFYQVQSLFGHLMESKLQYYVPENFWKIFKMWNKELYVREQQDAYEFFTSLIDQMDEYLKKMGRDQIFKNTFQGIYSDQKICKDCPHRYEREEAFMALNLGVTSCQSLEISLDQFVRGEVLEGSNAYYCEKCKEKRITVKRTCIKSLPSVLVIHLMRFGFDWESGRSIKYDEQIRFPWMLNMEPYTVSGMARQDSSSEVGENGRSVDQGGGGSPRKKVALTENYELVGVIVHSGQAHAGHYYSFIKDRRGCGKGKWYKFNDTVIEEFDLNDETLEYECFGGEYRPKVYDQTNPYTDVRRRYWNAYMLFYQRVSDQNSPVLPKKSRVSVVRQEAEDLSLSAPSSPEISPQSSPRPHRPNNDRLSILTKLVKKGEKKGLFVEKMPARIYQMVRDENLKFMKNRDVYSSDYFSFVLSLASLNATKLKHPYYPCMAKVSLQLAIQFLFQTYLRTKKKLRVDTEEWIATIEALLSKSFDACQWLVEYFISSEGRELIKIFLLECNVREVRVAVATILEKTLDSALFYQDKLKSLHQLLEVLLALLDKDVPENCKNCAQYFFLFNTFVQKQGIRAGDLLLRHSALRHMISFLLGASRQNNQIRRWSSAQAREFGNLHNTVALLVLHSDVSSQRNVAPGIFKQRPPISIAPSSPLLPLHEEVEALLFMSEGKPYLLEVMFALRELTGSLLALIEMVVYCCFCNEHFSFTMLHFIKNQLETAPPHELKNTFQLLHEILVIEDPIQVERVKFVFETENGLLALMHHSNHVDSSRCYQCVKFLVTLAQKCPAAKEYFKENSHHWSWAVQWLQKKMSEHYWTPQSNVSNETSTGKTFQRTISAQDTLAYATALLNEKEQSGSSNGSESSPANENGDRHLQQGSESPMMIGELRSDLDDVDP
Procedure, shortened: as §1

[4] = molecular target: T3, USP25 (UniProt Q9UHP3)
T3 sequence (whole entry): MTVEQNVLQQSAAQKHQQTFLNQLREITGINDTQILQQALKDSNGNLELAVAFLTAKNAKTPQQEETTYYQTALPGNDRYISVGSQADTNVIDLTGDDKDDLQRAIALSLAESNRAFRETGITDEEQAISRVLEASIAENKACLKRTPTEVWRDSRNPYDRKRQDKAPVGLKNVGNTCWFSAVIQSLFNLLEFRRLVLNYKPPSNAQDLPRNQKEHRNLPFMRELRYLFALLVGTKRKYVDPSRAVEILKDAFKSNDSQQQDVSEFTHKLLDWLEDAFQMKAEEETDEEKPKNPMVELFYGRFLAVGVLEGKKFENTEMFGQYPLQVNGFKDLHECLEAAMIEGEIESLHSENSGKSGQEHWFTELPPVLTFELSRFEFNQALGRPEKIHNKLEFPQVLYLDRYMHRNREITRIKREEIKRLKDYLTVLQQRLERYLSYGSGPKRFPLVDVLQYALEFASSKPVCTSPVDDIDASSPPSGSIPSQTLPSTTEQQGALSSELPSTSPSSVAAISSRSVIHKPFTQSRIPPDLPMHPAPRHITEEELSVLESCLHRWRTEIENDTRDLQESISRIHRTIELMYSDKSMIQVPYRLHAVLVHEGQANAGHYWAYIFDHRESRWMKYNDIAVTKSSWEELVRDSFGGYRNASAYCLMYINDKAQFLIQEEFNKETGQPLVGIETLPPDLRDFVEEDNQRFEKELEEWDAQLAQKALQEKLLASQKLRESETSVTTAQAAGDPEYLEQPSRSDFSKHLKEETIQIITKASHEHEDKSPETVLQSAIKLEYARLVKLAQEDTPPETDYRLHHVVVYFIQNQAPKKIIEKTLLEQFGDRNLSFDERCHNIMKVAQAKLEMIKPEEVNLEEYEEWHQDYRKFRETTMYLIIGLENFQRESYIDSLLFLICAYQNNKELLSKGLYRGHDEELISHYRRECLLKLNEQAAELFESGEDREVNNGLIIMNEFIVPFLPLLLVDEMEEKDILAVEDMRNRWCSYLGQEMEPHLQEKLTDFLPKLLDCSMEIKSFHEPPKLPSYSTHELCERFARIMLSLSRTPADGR
Procedure, shortened: as §1

[5] = molecular target: T4, USP28 (UniProt Q96RU2)
T4 sequence (whole entry): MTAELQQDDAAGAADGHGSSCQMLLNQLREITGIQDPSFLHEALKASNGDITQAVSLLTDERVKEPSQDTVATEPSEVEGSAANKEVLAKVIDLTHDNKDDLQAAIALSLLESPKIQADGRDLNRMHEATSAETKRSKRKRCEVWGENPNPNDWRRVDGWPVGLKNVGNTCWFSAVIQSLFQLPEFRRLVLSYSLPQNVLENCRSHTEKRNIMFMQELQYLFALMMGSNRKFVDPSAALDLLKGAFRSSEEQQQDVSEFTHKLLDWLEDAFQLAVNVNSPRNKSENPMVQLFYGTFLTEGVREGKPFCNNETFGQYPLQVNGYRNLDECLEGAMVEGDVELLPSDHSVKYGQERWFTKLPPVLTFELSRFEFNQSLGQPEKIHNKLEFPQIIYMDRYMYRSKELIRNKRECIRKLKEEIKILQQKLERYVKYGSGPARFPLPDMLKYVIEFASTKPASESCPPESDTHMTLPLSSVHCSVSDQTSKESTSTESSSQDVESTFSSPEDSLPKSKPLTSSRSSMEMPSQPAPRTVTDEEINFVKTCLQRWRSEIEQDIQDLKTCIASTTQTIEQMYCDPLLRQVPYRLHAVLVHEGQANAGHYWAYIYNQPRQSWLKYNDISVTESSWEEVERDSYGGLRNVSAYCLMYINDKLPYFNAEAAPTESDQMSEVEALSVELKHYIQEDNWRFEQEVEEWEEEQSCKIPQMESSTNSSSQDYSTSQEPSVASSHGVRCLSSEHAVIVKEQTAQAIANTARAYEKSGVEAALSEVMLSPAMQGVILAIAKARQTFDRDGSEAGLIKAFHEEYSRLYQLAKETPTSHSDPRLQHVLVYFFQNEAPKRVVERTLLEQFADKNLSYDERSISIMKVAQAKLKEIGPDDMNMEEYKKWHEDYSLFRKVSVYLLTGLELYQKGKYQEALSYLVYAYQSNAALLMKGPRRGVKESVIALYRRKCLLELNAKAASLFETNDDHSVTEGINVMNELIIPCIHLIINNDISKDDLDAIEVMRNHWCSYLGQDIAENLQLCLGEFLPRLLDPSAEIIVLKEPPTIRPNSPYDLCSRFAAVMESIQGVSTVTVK
Procedure, shortened: as §1

Measured: log2 ratio of Biotin-Ahx-Ub-VS probe labelling

C[C@@H](NC(=O)CCl)c1cccc(C#N)c1
inactive: [1] -0.157 | [2] 0.031 | [3] -0.254 | [4] -0.569 | [5] -0.723
